Experimental data reported in PubChem BioAssay AID504339 (National Center for Advancing Translational Sciences (NCATS), 2011).
The campaign covered roughly 390,000 compounds. About 17,000 (4.4%) were called active. Where a call stands in place of a potency, no number is given. Roughly 8% stayed inconclusive and do not appear here. Calls come from the whole dose curve; as a rule, active = well fitted inhibition curve with a large enough effect; inconclusive = small, poorly fitted or top-dose-only effect; inactive = no such curve, though single readings can be large or run the other way. This excerpt belongs to a sample that is enriched for actives.
Note: nearly all actives have a fitted effect of over 50% in size.
Potency is the fitted concentration of half-maximal effect.

These compounds were tested against Lysine-specific demethylase 4A (Homo sapiens) (UniProt O75164) (assay: qHTS Assay for Inhibitors of JMJD2A-Tudor Domain). Details: AlphaScreen JMJD2A-Tudor / H3K4me3 peptide binding; series mostly up to 114 µM.
Lysine-specific demethylase 4A (Homo sapiens), sequence (O75164 whole entry, looked up, the tested form may be a part): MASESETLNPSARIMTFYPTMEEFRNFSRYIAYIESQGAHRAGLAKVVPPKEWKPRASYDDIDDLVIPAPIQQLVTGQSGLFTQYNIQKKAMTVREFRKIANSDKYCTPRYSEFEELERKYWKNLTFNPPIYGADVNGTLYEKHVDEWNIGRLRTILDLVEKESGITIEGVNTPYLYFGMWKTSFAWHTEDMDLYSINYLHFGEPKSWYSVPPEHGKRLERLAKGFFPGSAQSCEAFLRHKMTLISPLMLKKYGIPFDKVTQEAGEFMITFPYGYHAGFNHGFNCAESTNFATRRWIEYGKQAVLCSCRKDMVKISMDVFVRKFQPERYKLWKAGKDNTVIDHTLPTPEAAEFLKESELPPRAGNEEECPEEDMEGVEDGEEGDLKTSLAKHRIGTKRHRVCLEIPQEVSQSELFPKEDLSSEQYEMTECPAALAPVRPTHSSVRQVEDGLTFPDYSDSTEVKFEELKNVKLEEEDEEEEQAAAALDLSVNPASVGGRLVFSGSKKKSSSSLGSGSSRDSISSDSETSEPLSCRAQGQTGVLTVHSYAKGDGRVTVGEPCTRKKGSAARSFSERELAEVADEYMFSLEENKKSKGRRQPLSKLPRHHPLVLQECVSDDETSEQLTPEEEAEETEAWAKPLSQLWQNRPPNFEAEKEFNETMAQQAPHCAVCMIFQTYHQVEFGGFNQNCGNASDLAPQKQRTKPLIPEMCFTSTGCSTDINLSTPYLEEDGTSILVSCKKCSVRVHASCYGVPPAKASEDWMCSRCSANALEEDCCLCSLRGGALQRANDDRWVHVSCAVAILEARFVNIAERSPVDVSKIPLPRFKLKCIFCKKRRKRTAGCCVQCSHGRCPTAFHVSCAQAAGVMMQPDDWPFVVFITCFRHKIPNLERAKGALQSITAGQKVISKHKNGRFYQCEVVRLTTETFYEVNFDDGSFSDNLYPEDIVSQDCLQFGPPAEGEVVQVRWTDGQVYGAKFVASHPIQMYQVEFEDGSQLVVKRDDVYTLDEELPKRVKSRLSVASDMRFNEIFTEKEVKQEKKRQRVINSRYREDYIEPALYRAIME
Source text: JMJD2A is a jumonji-domain-containing lysine demethylase that uses Fe(II) together with 2-OG to effect oxidative demethylation of histones. Methylation is one of many […] modification that affect epigenetic transcription. […] It is proposed that the functions of JmjD2A binding to the histones, is to maintain marks after they are installed and to spread the modifications by […], establishing a self-propagating cycle for rapid methylation over a large area of chromatin. […] Thus, small molecule targeting of the JMJD2A-tudor domain interaction with its target methylhistone mark is expected to enable sophisticated experiments probing the fine regulatory pathways leading to selective demethylation of a given methyllysine locus based on the methylation state of adjacent histone marks. A quantitative high throughput AlphaScreen has been developed to identify small molecule inhibitors based on a protocol published by NCGC and SGC [4].
Although AlphaScreen has significant advantages with its utility in a variety of epigenetic target assays, the primary screening data provided in this deposition should be used with caution due to the prevalence of screening artifacts. The top compound concentration tested was high (>100uM) in this assay, which increases number of actives and potential artifacts. An AlphaScreen counterscreen is highly recommended to be run against any putative actives to eliminate non-specific artifacts. Alternatively, one can use other AlphaScreen assays in PubChem to filter out promiscuous hits.
[1] Lee, J. et al. Distinct binding modes specify the recognition of methylated histone H3K4 and H4K20 by JMJD2A-tudor. Nat Struct Mol Biol. 15(1); 109-11. 2008. PMID: 18084306
[2] Yasgar, et al. Compound Management for Quantitative High-Throughput Screening. JALA. 2008 Apr;13(2):79-89. PMID: 18496600
[3] Inglese, et al. Quantitative high-throughput screening: a titration-based approach that efficiently identifies biological activities in large chemical libraries. Proc Natl Acad Sci. 1;103(31):11473-8. 2006. PMID: 16864780
[4] Quinn et al. A homogeneous method for investigation of methyl-dependent protein-protein interactions in epigenetics. Nucleic Acids Res., 38(2):e11. 2010. PMID: […]
[5] Baell,Holloway. New substructure filters for removal of pan assay interference compounds (PAINS) from screening libraries and for their exclusion in bioassays. J Med Chem. 53(7):2719-40. 2010. PMID: 20131845
NIH Molecular Libraries Probe Production Network [MLPCN]
NIH Chemical Genomics Center [NCGC]
Structural Genomics Consortium (SGC)
To each well of a 1,536w plate, 2ul of JMJD2A-Tudor (final 100nM) and 1ul biotinylated histone peptide methylated at Lys4 [b-H3(1-18)K4me3] (final 50nM) were added in 1x PBS buffer, pH 7.4, containing 0.01% Tween-20, using a nanoliter dispenser. Formation of a protein-peptide complex proceeded at room temperature for 30 min. A Kalypsys pin-tool transferred 23nl of library compound solution in DMSO to each well. Following a 30 min incubation of the protein-peptide complex with compounds at room temperature, a mixture of 40 µg/mL each streptavidin-coated donor and nickel chelate acceptor AlphaScreen beads (final 10 µg/mL) was added in a 1ul dispense for a final volume of 4ul, followed by a brief centrifugation (1000 rpm, 1 min). Plates were incubated protected from the light for 20 min at room temperature. Microplates were then read on an EnVision multilabel plate reader using the 1,536 plate HTS AlphaScreen aperture (excitation time 80 ms, measurement time 240 ms).
`CC1CCCN(S(=O)(=O)c2ccc(C(=O)Nc3nnc(-c4ccncc4)o3)cc2)C1` (centres undefined) was tested, and the Potency was “inactive”. `CCc1ccc2oc(-c3ccc(C)c(NC(=O)/C=C/c4ccco4)c3)nc2c1` was tested, and the Potency was “inactive”. With `COc1ccc(-c2noc(CSc3nc(C)cc(=O)[nH]3)n2)cc1OC` the Potency was “inactive”. `CCN(CC)c1ccc(NC(=O)CN2CCN(CC(=O)Nc3ccc(Cl)cc3)CC2)cc1` was tested, and the Potency was 44.7 µM (active). `O=C(CSc1ncc(CO)n1Cc1ccc(F)cc1)NCc1ccco1` was tested, and the Potency was “inactive”. For `COc1ccc(C(=O)/C=C/Nc2ccccn2)cc1`, the Potency was “inactive”. `Cc1ccc(-c2ccc(/C=C(\C#N)C(N)=S)o2)c([N+](=O)[O-])c1` was tested, and the Potency was 14.1 µM (active). In the case of `CC1CC(C)CN(C/C=C/c2ccccc2[N+](=O)[O-])C1` (centres undefined), the Potency is reported as “inactive”. For `O=C(C1CCN(Cc2ccc(Cl)cc2)CC1)N1CCN(Cc2ccc3c(c2)OCO3)CC1`, the Potency was 2.51 µM (active). With `CC1CN(C(=O)N2CCC(C(=O)NCc3ccco3)CC2)c2cc(Cl)ccc2O1` (centres undefined) the Potency was “inactive”. In the case of `Cc1ccc(NC(=O)CN2C(=O)C(c3ccc(F)cc3)=NC23CCCCCC3)c(C)c1`, the Potency is reported as “inactive”. `COc1cccc(CNC(=O)c2cc(=O)[nH]c3ccc(S(=O)(=O)N4CCCCC4)cc23)c1` was tested, and the Potency was “inactive”. In the case of `CCOC(=O)c1scc(-c2ccc(C)cc2)c1S(=O)(=O)Nc1cc(C)ccc1C`, the Potency is reported as “inactive”. `O=C(CC1Oc2ccccc2NC1=O)NCc1ccc(F)cc1` (centres undefined) was tested, and the Potency was “inactive”. `Cc1cc(OCCCCOc2ccc(C#N)cc2)ccc1[N+](=O)[O-]` was tested, and the Potency was “inactive”. `O=C1CN(Cc2ccccc2)S(=O)(=O)c2ccccc21` was tested, and the Potency was 79.4 µM (active). With `Cn1nc(-c2ccccc2)c2cc([N+](=O)[O-])ccc21` the Potency was “inactive”. `COc1ccc(CNC(=O)CC2Oc3ccc(C)cc3NC2=O)cc1` (centres undefined) was tested, and the Potency was “inactive”. `CCOC(=O)C1CCN(CCC(=O)Nc2cccc(C)c2)CC1` was tested, and the Potency was “inactive”. For `CCOC(=O)C1CCCN(C(=O)c2ccc(-n3ccc4ccccc43)s2)C1` (centres undefined), the Potency was “inactive”. `COc1ccccc1N1CCN(Cc2ccc(OC)c3ccccc23)CC1` was tested, and the Potency was 3.16 µM (active). In the case of `COc1ccccc1Nc1nc(N)nc(CN(C)C2CCCCC2)n1`, the Potency is reported as 15.8 µM (active). In the case of `Cc1ccc2oc(=O)c3cnn(CC(=O)N4CCN(c5cccc(Cl)c5)CC4)c3c2c1`, the Potency is reported as “inactive”. With `Cn1c(=O)[nH]c(=O)c2c1nc(N1CCN(CCO)CC1)n2CCSc1nc2ccccc2s1` the Potency was “inactive”. In the case of `COC(=O)c1ccc(/C=N/NC(=O)C(=O)N2CCCCCC2)cc1`, the Potency is reported as “inactive”. `O=C(Nc1ccc2c(c1)OCO2)c1cc(-c2cccc(Cl)c2)on1` was tested, and the Potency was “inactive”. With `Cc1cccc(Cc2c(C)nc3nc(SCc4ccccc4Cl)nn3c2C)c1` the Potency was “inactive”. In the case of `COc1cc(OC)cc(-c2nnc(SCC(=O)Nc3ccc(C(=O)O)cc3)s2)c1`, the Potency is reported as “inactive”. `O=C(CN1CCOCC1)Nc1ccccc1` was tested, and the Potency was “inactive”.
